XTT viability, phenotypic severity score and drug effect data for 20 compounds are collected here from the supplement of paper PMC6805474.

Assay [1] concerns Schistosoma mansoni schistosomula (LE). Description: XTT viability relative to DMSO control; higher = more viable (less active). As to conditions: 72 h; 10 µM. As to the method: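 XTT/PMS was then added for a further 24 h (72 h total) and A450 was read. % viability = (sample - heat-killed control)/(DMSO control - heat-killed control) x 100, from duplicate wells in two independent experiments.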

In assay [2] the test system is Schistosoma mansoni schistosomula (NMRI). In words: phenotypic severity score (0-4); higher = more antischistosomal effect, active = 2 or more. As to conditions: 10 µM.
The subject of assay [3] is Schistosoma mansoni schistosomula (Liberian). Description: drug effect (1 - score/DMSO control score) (fraction); higher = more antischistosomal effect, active = 0.5 or more; extreme values may be limits of the assay. As to conditions: 10 µM. The gist of the method: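 A plate was valid only if its 0.1% DMSO wells averaged a score of at least 2. Those wells ran beside duplicate wells in which 50 Liberian-strain Schistosoma mansoni schistosomula each, transformed mechanically from cercariae and pre-incubated at least 12 h, met 10 µM compound in Medium 199 with 5% FCS at 37 °C, 5% CO2. Scoring was visual at 10× at 24, 48 and 72 h, from 3 (normal) to 0 (dead) in quarter-point steps. Drug effect was derived from the mean test-well score against the mean DMSO-well score, with negatives set to zero.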
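Throughout, for phenotypic severity score (0-4): visual microscopic scoring of shape, motility and density changes versus 0.5% DMSO solvent controls, one point per descriptor, degeneracy or death scored 4, mean of duplicate wells.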

In the case of `COc1ccc(-c2cnc3ccc(N4CCCC4)nn23)cc1OC`, in assay [1], the XTT viability stood at 60.5%. Besides, the phenotypic severity score was 2 (active) in assay [2] (24 h), 4 (active) in assay [2] (48 h) and 4 (active) in assay [2] (72 h). The drug effect in assay [3] (24 h) is 0.784 (active); in assay [3] (48 h) it was 0.944 (active); in assay [3] (72 h), 1 (active).

Take `NCCN(C(=O)c1ccc(Cl)cc1Cl)c1ccc(OCc2ccc(Cl)cc2)cc1`: the XTT viability in assay [1] turned out to be 22.7%. Moreover, the phenotypic severity score in assay [2] (24 h), in assay [2] (48 h) and in assay [2] (72 h) was 0 (inactive) in each case. For the same compound, the drug effect in assay [3] (24 h) is 0.4 (inactive); in assay [3] (48 h) it was 0.333 (inactive); in assay [3] (72 h), 0.312 (inactive).

As for `CC(C)C(Oc1cccc2ccccc12)C(=O)O` (stereo not given), the XTT viability in assay [1] was 108%. The phenotypic severity score in assay [2] (24 h), in assay [2] (48 h) and in assay [2] (72 h) was 0 (inactive) in each case. For the same compound, the drug effect is < 0 (inactive) in assay [3] (24 h), < 0 (inactive) in assay [3] (48 h) and 0.0556 (inactive) in assay [3] (72 h).

Regarding `O=C(Nc1ccc(N2CCNCC2)nc1)c1oc(-c2ccccc2)nc1C(F)(F)F`, the XTT viability in assay [1] was 69.7%. In addition, the phenotypic severity score in assay [2] (24 h), in assay [2] (48 h) and in assay [2] (72 h) was 0 (inactive) in each case. The drug effect in assay [3] (24 h) is 0.0811 (inactive); in assay [3] (48 h) it was 0.389 (inactive); in assay [3] (72 h), 0.625 (active).

With `CC1(C)Cc2c(c(N3CCOCC3)nc3snc(Br)c23)CO1`, the XTT viability in assay [1] was 71.5%. Also, the phenotypic severity score in assay [2] (24 h), in assay [2] (48 h) and in assay [2] (72 h) was 0 (inactive) throughout. The drug effect in assay [3] (24 h) was 0.0455 (inactive); in assay [3] (48 h), 0.1 (inactive); in assay [3] (72 h) it was 0.105 (inactive).

Regarding `O=C(Nc1cccc(Cl)c1)c1cnc(N2CCN(c3ccncc3)CC2)c(Cl)c1`, in assay [1], the XTT viability is 3.67%. The phenotypic severity score in assay [2] (24 h) is 2 (active); in assay [2] (48 h), 4 (active); in assay [2] (72 h), 4 (active). The figures for the drug effect in assay [3] (24 h), in assay [3] (48 h) and in assay [3] (72 h) were 0.8 (active), 0.946 (active) and 1 (active), respectively.

Take `CC(C)C(NC(=O)Cc1cccc2ccccc12)C(=O)Nc1cccc(C#N)c1` (stereo not given): the XTT viability in assay [1] came to 68.8%. Besides, the phenotypic severity score in assay [2] (24 h), in assay [2] (48 h) and in assay [2] (72 h) was 0 (inactive) each time. The drug effect in assay [3] (24 h) was 0.15 (inactive); in assay [3] (48 h) it was 0.222 (inactive); in assay [3] (72 h), 0.333 (inactive).

Consider `COC(=O)c1ccc(F)cc1NS(=O)(=O)c1cccc(-c2cnn(Cc3ccccc3)c2)c1`, for which, in assay [1], the XTT viability is 89.1%. Also, the phenotypic severity score in assay [2] (24 h), in assay [2] (48 h) and in assay [2] (72 h) was 1 (inactive) throughout. Also, the drug effect was 0.409 (inactive) in assay [3] (24 h), 0.45 (inactive) in assay [3] (48 h) and 0.455 (inactive) in assay [3] (72 h).

In the case of `Clc1ccc(CCNc2cc(-c3ccccc3)nc3ncnn23)cc1`, the XTT viability in assay [1] was 83.9%. Also, the phenotypic severity score in assay [2] (24 h) was 0 (inactive); in assay [2] (48 h) it was 1 (inactive); in assay [2] (72 h), 0 (inactive). The drug effect in assay [3] (24 h) was 0.136 (inactive); in assay [3] (48 h), 0.2 (inactive); in assay [3] (72 h) it was 0.127 (inactive).

`COc1cc(-c2cc(-c3ccc(S(C)(=O)=O)cc3)cnc2N)ccc1O`: in assay [1], the XTT viability turned out to be 139%. The phenotypic severity score in assay [2] (24 h) is 2 (active); in assay [2] (48 h) it was 1 (inactive); in assay [2] (72 h), 1 (inactive). For the same compound, the drug effect in assay [3] (24 h) was 0.1 (inactive); in assay [3] (48 h), 0.189 (inactive); in assay [3] (72 h) it was 0.152 (inactive).

Consider `Cc1cc2nc(NC(=O)C(C)(C)C)nc(Cl)c2n1Cc1ccc(Cl)cc1`, for which, in assay [1], the XTT viability is 109%. Besides, the phenotypic severity score in assay [2] (24 h), in assay [2] (48 h) and in assay [2] (72 h) was 0 (inactive) in each case. The drug effect is 0.136 (inactive) in assay [3] (24 h), 0.4 (inactive) in assay [3] (48 h) and 0.345 (inactive) in assay [3] (72 h).

For `Cc1ccc2[nH]c(C3CCCNC3)c(-c3ccncc3)c2c1` (stereo not given), in assay [1], the XTT viability amounted to 75.2%. The phenotypic severity score in assay [2] (24 h), in assay [2] (48 h) and in assay [2] (72 h) was 0 (inactive) each time. The results for the drug effect in assay [3] (24 h), in assay [3] (48 h) and in assay [3] (72 h) were < 0 (inactive), < 0 (inactive) and 0.111 (inactive), respectively.

Regarding `Cc1ccc2c(c1C)NC(=O)C21NN=C(c2ccccc2)S1` (stereo not given), in assay [1], the XTT viability amounted to 125%. The phenotypic severity score was 2 (active) in assay [2] (24 h), 0 (inactive) in assay [2] (48 h) and 0 (inactive) in assay [2] (72 h). The drug effect was < 0 (inactive) in assay [3] (24 h), 0.135 (inactive) in assay [3] (48 h) and 0.222 (inactive) in assay [3] (72 h).

Take `CC(=O)N1CCN(c2ccc(Oc3ccc(Cl)cc3O)cc2)CC1`: the XTT viability in assay [1] was 89.7%. For the same compound, the phenotypic severity score in assay [2] (24 h), in assay [2] (48 h) and in assay [2] (72 h) was 0 (inactive) each time. The drug effect in assay [3] (24 h) was 0.1 (inactive); in assay [3] (48 h) it was 0.027 (inactive); in assay [3] (72 h) it was 0.0303 (inactive).

On to `Brc1c(-c2ccc3c(c2)OCO3)nc2ncccn12`, for which, in assay [1], the XTT viability came out at 99.9%. The phenotypic severity score in assay [2] (24 h), in assay [2] (48 h) and in assay [2] (72 h) was 0 (inactive) throughout. Further, the drug effect in assay [3] (24 h) is 0.182 (inactive); in assay [3] (48 h) it was 0.2 (inactive); in assay [3] (72 h) it was 0.127 (inactive).

`CCCCc1ccc(NC(=O)Nc2ccc(O[C@H]3CCCC[C@@H]3N(C)c3ccccc3)c(F)c2)cc1`: the XTT viability in assay [1] was found to be 33.7%. For the same compound, the phenotypic severity score in assay [2] (24 h), in assay [2] (48 h) and in assay [2] (72 h) was 0 (inactive) each time. Further, the drug effect in assay [3] (24 h) is 0.111 (inactive); in assay [3] (48 h), 0.312 (inactive); in assay [3] (72 h) it was 0.875 (active).

Consider `CC(C)(C)c1cnc(NC(=O)c2ccccc2O)s1`, for which, in assay [1], the XTT viability was determined as 79.9%. Moreover, the phenotypic severity score is 0 (inactive) in assay [2] (24 h), 1 (inactive) in assay [2] (48 h) and 1 (inactive) in assay [2] (72 h). Further, the drug effect in assay [3] (24 h), in assay [3] (48 h) and in assay [3] (72 h) was 1 (active) each time.

`C[C@@H]1[C@H](O)[C@@H](C)/C=C/C=C/C=C/C=C/C=C/C=C/C=C/[C@H](O[C@@H]2O[C@H](C)[C@@H](O)[C@H](N)[C@@H]2O)C[C@@H]2O[C@](O)(C[C@@H](O)C[C@@H](O)[C@H](O)CC[C@@H](O)C[C@@H](O)CC(=O)O[C@H]1C)C[C@H](O)[C@H]2C(=O)O`: in assay [1], the XTT viability was found to be 95%. Besides, the phenotypic severity score in assay [2] (24 h), in assay [2] (48 h) and in assay [2] (72 h) was 0 (inactive) each time. Further, the figures for the drug effect in assay [3] (24 h), in assay [3] (48 h) and in assay [3] (72 h) were 0.136 (inactive), 0.15 (inactive) and 0.105 (inactive), respectively.

Take `Cc1ccc(NC(=O)c2cc(S(=O)(=O)NC(C)(C)C)ccc2C)nc1`: in assay [1], the XTT viability came out at 90.2%. Besides, the phenotypic severity score in assay [2] (24 h), in assay [2] (48 h) and in assay [2] (72 h) was 0 (inactive) throughout. Also, the results for the drug effect in assay [3] (24 h), in assay [3] (48 h) and in assay [3] (72 h) were 0.2 (inactive), 0.222 (inactive) and 0.375 (inactive), respectively.

Regarding `COCC(C)NC(=O)CSc1ncnc2sc(-c3ccccc3)cc12` (stereo not given), the XTT viability in assay [1] is 93.6%. Moreover, the phenotypic severity score in assay [2] (24 h), in assay [2] (48 h) and in assay [2] (72 h) was 0 (inactive) throughout. In addition, the figures for the drug effect in assay [3] (24 h), in assay [3] (48 h) and in assay [3] (72 h) were 0.1 (inactive), 0.135 (inactive) and 0.111 (inactive), respectively.
